The source of these data is PubChem BioAssay (NCATS).

The assay is described as follows: qHTS profiling of the MIPE4 collection as inhibitors of Plasmodium falciparum (HB3) proliferation (AID 743347).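 Note: plate controls were DMSO vehicle wells for no effect and artemisinin wells for full effect.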 Conditions: P. falciparum HB3 in erythrocytes, SYBR Green DNA, 72 h; at 28.5 µM (top of the series) unless noted. In short, it runs like this:
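Erythrocytes infected with P. falciparum (0.3% parasitemia, 2.5% hematocrit) incubated with compounds 72 h at 37 C, 5% CO2. Lysis with saponin/Triton buffer containing SYBR Green I, overnight at room temperature in the dark; DNA fluorescence (485/535 nm) normalised to 0.29 uM artemisinin and DMSO.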
`CC(C)C[C@H](NC(=O)[C@H](CCc1ccccc1)NC(=O)CN1CCOCC1)C(=O)N[C@@H](Cc1ccccc1)C(=O)N[C@@H](CC(C)C)C(=O)[C@@]1(C)CO1` came in with a growth, % of control of 6.02%. The result for `O=C(O)c1cn(C2CC2)c2cc(N3CCNCC3)c(F)cc2c1=O` reads 76.4%; that for `CC1=CC(=O)c2ccccc2C1=O`, 23.6%; that for `COc1ncnc(NS(=O)(=O)c2ccc(N)cc2)c1OC`, 747%.

The compound `CC(=O)Oc1ccccc1C(=O)Nc1ncc([N+](=O)[O-])s1` gave a growth, % of control of 4.58% [at 57.5 µM].
